Mtb betalactam = beta-lactam sensitization of Mtb H37Rv | M. tuberculosis H37Rv growth with meropenem, percent inhibition | inhibition, % at 25 µM | 330,000 tested, 0.27% active | AID 434955;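 further: growth measured after seven days incubation then overnight dye step; 0% = bacteria only wells and 100% = bacteria with antibiotic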
Mtb hypoxia rep = inhibitors of hypoxia-regulated fluorescent reporter in Mycobacterium tuberculosis. M. tuberculosis hypoxia-regulated fluorescent reporter, fluorescence. fluorescence inhibition, % (test concentration not listed). 300,000 tested, 0.1% active; in the data active means fluorescence inhibition mostly above about 23%, no sharp cut-off; inactive means mostly below about 17%
Rv3671c protease = Rv3671c (M. tuberculosis) protease inhibition; 320,000 tested, 0.048% active; inhibition, % at 5.96 µM; AID 2606; in the data active means inhibition above about 38%;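 further: extracellular domain of Rv3671c used as enzyme; 0% = enzyme with DMSO and 100% = no enzyme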
UGM FP inh = Mtb UDP-galactopyranose mutase inhibition; 320,000 tested, 0.06% active; purified UGM, fluorescence polarization probe displacement; inhibition, % at 10 µM; AID 504406; P9WIQ1; in the data active means inhibition above about 10%, passing the limit was not always enough; inconclusive means no clear call, values can overlap the other calls
Target sequence (P9WIQ1 whole entry, looked up): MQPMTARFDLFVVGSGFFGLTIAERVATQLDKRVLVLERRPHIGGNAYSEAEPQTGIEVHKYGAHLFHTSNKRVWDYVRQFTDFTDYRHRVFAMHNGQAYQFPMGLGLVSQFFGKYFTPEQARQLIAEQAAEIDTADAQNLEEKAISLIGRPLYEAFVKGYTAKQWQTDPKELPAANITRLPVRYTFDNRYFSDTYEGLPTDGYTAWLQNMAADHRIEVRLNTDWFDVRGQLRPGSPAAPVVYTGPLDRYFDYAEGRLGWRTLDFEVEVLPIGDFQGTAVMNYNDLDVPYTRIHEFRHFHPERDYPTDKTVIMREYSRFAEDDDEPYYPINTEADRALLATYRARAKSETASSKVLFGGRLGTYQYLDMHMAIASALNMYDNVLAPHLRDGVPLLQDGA
RecA intein inh = Mtb RecA intein splicing inhibition; P9WHJ3; cell-free RecA intein splicing, fluorescence; inhibition, % (test concentration not listed); 290,000 tested, 0.75% active; AID 2221; in the data active means inhibition above about 30%; inconclusive means no clear call, values can overlap the other calls;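 further: 0% = vehicle wells and 100% = reference inhibitor control wells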
GFP chromophore = counter-screen: blocks GFP chromophore formation; shares compounds with RecA intein inh; cell-free GFP chromophore formation, fluorescence; EC50, µM; 2,100 tested, 83% active; AID 434968
An asterisk follows results filed as active; ? = inconclusive; . = not tested or not shown. Only some compounds are listed: those with a hit (about 0.77% of all), similar ones and a draw of the others. Unless noted, how the calls were made is not given here.

SMILES | Mtb betalactam | Mtb hypoxia rep | Rv3671c protease | UGM FP inh | RecA intein inh | GFP chromophore
CC1CN(C(C)CO)C(=O)c2cc(NS(=O)(=O)c3cn(C)cn3)ccc2OC1CN(C)Cc1ccc(C(=O)O)cc1 (configuration not stated) | . | 16 | . | . | . | .
COC(=O)C1=C(c2ccc(C(C)=O)cc2)CC2CCC1N2C(=O)NCCO (configuration not stated) | . | 3 | . | . | . | .
COC(=O)c1c(C)oc2ccc(N(C(=O)c3ccncc3)S(=O)(=O)c3ccc(C)cc3)cc12 | 5 | 1 | -23 | 0 | 12 | .
COCc1[nH]nc2c1C(c1sccc1C)C(C#N)=C(N)O2 (configuration not stated) | 9 | 10 | 2 | -1 | -1 | .
NC1=NCC(c2ccccc2)N1CCCCC1CCCCC1 (configuration not stated) | . | 4 | . | . | . | .
CCC(=Cc1ccccc1)c1cccc2[nH]c3c(OC)cccc3c12 | . | 6 | . | . | . | .
COc1ccccc1N(C(=O)CCl)c1cn(C(C)=O)c2ccccc12 | 96 | 20 | 0 | 0 | 51* | 23*
CCc1ccc(NC(=O)CSc2ccc(-c3sc(C)nc3C)nn2)cc1 | 10 | 14 | -5 | 3 | 82* | >38
COC(=O)c1cccc(N2C(=O)C(Cl)=C(N3CCOCC3)C2=O)c1 | 97 | 5 | -5 | 1 | 68* | 5.2*
Cc1nn(-c2cccc(Cl)c2)c2c1C(c1ccncc1)C(C#N)=C(N)O2 (configuration not stated) | -2 | 11 | -139 | -1 | 57* | 23*
O=[N+]([O-])c1cc([N+](=O)[O-])c2oc(-c3ccccc3)c(Br)c2c1O | . | 5 | . | . | 30* | >38
O=C(N/N=C\c1ccc(-c2ccccc2[N+](=O)[O-])o1)C1COc2ccccc2O1 (configuration not stated) | -12 | . | -75 | 1 | 33* | 39*
COc1cc2c(cc1OC)-c1c(OC)c(OC)cc3c1C(C2)N(C)CC3 (configuration not stated) | -5 | . | -52 | -1 | 71* | 4.3*
CCOc1ccc(NC(=S)Nc2ccc3nsnc3c2)cc1 | 98 | . | -199 | -1 | 26 | .
CCCCCCCN(C(=O)CCl)c1ccccc1C | . | 18 | 13 | -1 | 56* | 18*
CCOC(=O)C1(CCOc2ccccc2)CCN(Cc2ccc(O)c(Cl)c2)CC1 | 83 | 11 | . | -2 | 43* | >38
COc1cc(C(c2c(C)[nH][nH]c2=O)c2c(C)[nH][nH]c2=O)ccc1OS(=O)(=O)c1ccccc1 | -10 | 2 | -6 | 2 | 95* | 0.44*
O=C1C=C(N2CCCCC2)c2ccccc2C1=O | -4 | 0 | -105 | 0 | 98* | 2*
Cc1cc(C)c(C2C(C#N)=C(N)Oc3n[nH]c(C)c32)cc1CN1CCCC1 (configuration not stated) | -12 | 6 | 5 | 2 | 25 | .
Cc1ccc(CN=Cc2[nH]c3ccc(Br)c(Cl)c3c2O)cc1 | 12 | 6 | -22 | -1 | 75* | 4.8*
Cc1ccc(-c2ccc(/C=N/N=C3/NC(=O)C(CC(=O)O)S3)o2)c([N+](=O)[O-])c1 (configuration not stated) | -3 | . | -59 | 2 | 48* | 34*
O=C(O)CC1S/C(=N/N=C/c2ccc(-c3ccccc3[N+](=O)[O-])o2)NC1=O (configuration not stated) | 2 | . | -68 | -3 | 43* | 17*
Cc1cccc(NC(=S)N/N=C2/CCCCc3ccccc32)c1 | -4 | . | -2 | -1 | 30* | >38
COc1ccc(-c2nnc(OC)c3ccccc23)cc1 | 0 | 6 | -1 | -5 | 1 | .
CC(C)(C)OC(=O)C(Cc1ccccc1)NC(=O)c1nc[nH]c1C(=O)N1CCNCC1 (configuration not stated) | . | 9 | . | . | . | .
SMILES | Mtb betalactam | Mtb hypoxia rep | Rv3671c protease | UGM FP inh | RecA intein inh | GFP chromophore
O=S(=O)(/C(=C/c1ccc(C(F)(F)F)cc1)c1nc2ccccc2[nH]1)c1ccccc1 | 68 | 4 | -76 | 1 | 64* | 10*
O=C(CN1C(=O)c2ccccc2C1=O)c1ccccc1 | -8 | . | -5 | -4 | 1 | .
Cc1ccc(NC2=CC(=O)C(=O)c3ccccc32)cc1 | 99 | . | -65 | 1 | 54* | 1.2*
Cc1ccccc1CS(=O)(=O)c1snnc1C | -16 | 10 | -6 | -2 | 44* | >38
CCCCCc1cc(=O)oc2c(C(CCN3CCCC(C)C3)c3ccc(OC)cc3)c(OC)cc(OC)c12 (configuration not stated) | 100 | . | 4 | 0 | 37* | 18*
COc1ccc(OC)c(N(C(=O)c2snc(C(N)=O)c2N)C(C(=O)NCc2ccccc2)c2ccc(O)cc2)c1 (configuration not stated) | 1 | 15 | -18 | 2 | -3 | .
COC(=O)C1=C(c2cccc(OCc3ccccc3)c2)CC2CCC1N2C(=O)NCc1ccc(C(F)(F)F)cc1 (configuration not stated) | . | 4 | . | . | . | .
O=C(CNC(=O)C1COc2ccccc2O1)N/N=C\c1ccccc1Cl (configuration not stated) | -2 | . | -12 | 4 | 0 | >38
CS(=O)(=O)n1nc(-c2ccc(Cl)cc2)nc1N | -4 | 16 | 5 | -2 | 6 | .
Cc1nn(-c2ccccc2)c2c1C1(C(=O)N(C(C)C)c3ccccc31)C(C#N)=C(N)O2 (configuration not stated) | 60 | 4 | 3 | -1 | 81* | 12*
COc1ccc(Nc2cnn(-c3nc4ccccc4s3)c(=O)c2Cl)cc1 | 22 | 5 | -3 | 0 | 47* | 6.7*
CC(C)C(=O)N1CCN(c2nc(-c3ccccc3)c3c(c2C#N)CCCC3)CC1 | 3 | 0 | 11 | -1 | 31* | >38
CN1C2C=C3C(C#N)=C(N)C(C#N)(C#N)[C@H](c4c(F)cccc4F)[C@H]3C1CC2 (some centres not stated) | 6 | -4 | -2 | 0 | 7 | .
NC(=O)CCC(NC(=O)c1ccc(F)cc1)C(=O)OCC(=O)NCc1ccc(F)cc1 (configuration not stated) | . | 6 | . | . | . | .
O=S(=O)(c1ccccc1)[C@@]1(c2ccccc2)CC2ON=C(c3cccc(-c4ccccc4)c3)C2C1 (some centres not stated) | . | 10 | . | . | . | .
CC(=O)Nc1cccc(OCc2cnc(Cl)s2)c1 | 32 | -3 | -5 | -1 | -1 | .
CN(C)C(=O)N1CCN(S(=O)(=O)c2ccc3ccccc3c2)CC1 | -3 | 3 | -3 | 1 | . | .
COc1ccc(C(=O)c2c(C(F)(F)F)oc3c2C(=O)c2ccccc2C3=O)cc1OC | 99 | . | -70 | 2 | 67* | 11*
Cc1cc(O)c(C(C)C)cc1N=Cc1cc([N+](=O)[O-])ccc1O | 21 | 1 | -1 | 2 | -2 | .
CCOc1ccc(-n2c(C)cc(C(=O)CCl)c2C)cc1 | 92 | 6 | 3 | -1 | 48* | 28*
CC(=O)N(C)c1ccc(OCC(O)Cn2c(C)nc3ccccc32)cc1 (configuration not stated) | -3 | 4 | 13 | -1 | 0 | .
